Assay results taken from PubChem BioAssay.
Results filed as inconclusive are left out. Activity calls are given as the source filed them. Unless noted, cut-off not given; nearly all actives show AC50 up to about 26 µM.

Tests used:
[1] = viability loss in pontine glioma line – cell-based, SU-DIPG-XVII, MIPE5.0, CellTiter-Glo, qHTS, dose response (AID 1347060); conditions: CellTiter-Glo ATP luminescence;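 on AC50: cells exposed to compound for 48 hours before viability readout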
[2] = viability loss in pontine glioma line – cell-based, SU-DIPG-XIII, MIPE4.0, CellTiter-Glo, qHTS, dose response (AID 1347061; cut-off not given, nearly all actives have AC50 up to about 37 µM;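 further: cells exposed to compound for 48 hours before readout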); conditions: CellTiter-Glo ATP luminescence
[3] = viability loss in pontine glioma line – cell-based, JHH-DIPG-1, MIPE4.0, CellTiter-Glo, qHTS, dose response (AID 1347062; cut-off not given, nearly all actives have AC50 up to about 27 µM;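 on AC50: cells exposed to compound for two days before readout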); conditions: JHH-DIPG-1 viability, CellTiter-Glo ATP luminescence
[4] = viability loss in pontine glioma line – cell-based, SU-DIPG-IV, MIPE4.0, CellTiter-Glo, qHTS, dose response (AID 1347063; cut-off not given, nearly all actives have AC50 up to about 30 µM;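 further: compound exposure lasted 48 hours before the viability readout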); conditions: CellTiter-Glo ATP luminescence
[5] = viability loss in pontine glioma line – cell-based, SU-DIPG-XIII, MIPE5.0, CellTiter-Glo, qHTS, dose response (AID 1347064; cut-off not given, nearly all actives have AC50 up to about 23 µM;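 on AC50: cells exposed to compound for 48 hours before the viability read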); conditions: CellTiter-Glo ATP luminescence
[6] = viability loss in pontine glioma line – cell-based, SU-DIPG-XXV, MIPE5.0, CellTiter-Glo, qHTS, dose response (AID 1347065); conditions: CellTiter-Glo ATP luminescence;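 further: cells exposed to compound for 48 hours before ATP readout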
[7] = growth inhibition of DIPG cells – cell-based, MIPE4.0 library, CellTiter-Glo luminescence, qHTS (AID 1347066; cut-off not given, nearly all actives have AC50 up to about 30 µM;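 further: cells exposed to compound for 48 hours before readout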); conditions: SU-DIPG-VI viability, CellTiter-Glo ATP luminescence
[8] = JHH-DIPG-1 glioma cell viability, MIPE5.0 library, CellTiter-Glo luminescence, qHTS (AID 1347067); conditions: JHH-DIPG-1 glioma viability, CellTiter-Glo ATP luminescence;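 further: cells exposed to compound for 48 hours before readout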
[9] = growth inhibition of DIPG cells – cell-based, MIPE5.0 library, qHTS (AID 1347068; cut-off not given, nearly all actives have IC50 up to about 30 µM;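 on IC50: cells exposed to compound for 48 hours before viability readout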); conditions: SU-DIPG-XXV viability
[10] = viability loss with induced miR-34 in A549 – imaging, A549 dox-inducible miR-34, nuclei and caspase counts, primary screen (AID 1347080;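 active means compounds whose cell count with miR-34 switched on is under 0.7 times the count with it off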); conditions: A549 miR-34 inducible, Hoechst nuclei count, 48 h
[11] = stronger effect = lower value, cell number ratio, induced over uninduced
[12] = measured here: relative caspase fold change +Dox/-Dox
[13] = measured here: total cells with miR-34 induction, stronger effect = lower value
[14] = measured here: total cells without miR-34 induction

C[C@@]12O[C@@H](C[C@]1(O)CO)n1c3ccccc3c3c4c(c5c6ccccc6n2c5c31)CNC4=O
AC50 [1]: 2950 nM (active) | AC50 [2]: 4690 nM (active) | AC50 [3]: 2960 nM (active) | AC50 [4]: 8330 nM (active) | AC50 [5]: 1320 nM (active) | AC50 [6]: 186 nM (active) | AC50 [7]: 8330 nM (active) | AC50 [8]: 1860 nM (active) | IC50 [9]: 2630 nM (active)

COc1cc(C(=O)NC(N)=Nc2ccc(C)c(NC(=O)c3ccc(-c4ccccc4)cc3)c2)cc(OC)c1OC
AC50 [1]: 16600 nM (active)

C[C@H](O)[C@@H]1C(=O)N2C(C(=O)O)=C(S[C@@H]3CN[C@H](CNS(N)(=O)=O)C3)[C@@H](C)[C@@H]12
outcome [1]: inactive | outcome [2]: inactive | outcome [3]: inactive | outcome [4]: inactive | outcome [5]: inactive | outcome [6]: inactive | outcome [7]: inactive | outcome [8]: inactive | outcome [9]: inactive

CCOc1cc2c(c(F)c1OCC)C(=N)N(CC(=O)c1cc(N3CCOCC3)c(OC)c(C(C)(C)C)c1)C2
AC50 [1]: 26300 nM (active) | AC50 [2]: 2350 nM (active) | AC50 [3]: 23500 nM (active) | AC50 [4]: 16600 nM (active) | AC50 [5]: 29500 nM (active) | AC50 [6]: 23500 nM (active) | AC50 [7]: 16600 nM (active) | AC50 [8]: 20900 nM (active)

COc1cccc2nc(-c3cccs3)nc(NN3C(=O)C=C(C)C3=O)c12
AC50 [1]: 833 nM (active) | AC50 [2]: 10500 nM (active) | AC50 [3]: 16600 nM (active) | AC50 [4]: 296 nM (active) | AC50 [5]: 2090 nM (active) | AC50 [6]: 1660 nM (active) | AC50 [7]: 3720 nM (active) | AC50 [8]: 2350 nM (active) | IC50 [9]: 7420 nM (active)

CCC(=O)O[C@]1(C(=O)CO)CC[C@H]2[C@@H]3CCC4=CC(=O)CC[C@]4(C)[C@H]3CC[C@@]21C
outcome [1]: inactive | outcome [2]: inactive | outcome [3]: inactive | outcome [4]: inactive | outcome [5]: inactive | outcome [6]: inactive | outcome [7]: inactive | outcome [8]: inactive | outcome [9]: inactive

Clc1cccc(-n2nnnc2NCc2ccccc2Oc2ccccn2)c1Cl
outcome [1]: inactive | outcome [2]: inactive | outcome [3]: inactive | outcome [4]: inactive | outcome [5]: inactive | outcome [6]: inactive | outcome [7]: inactive | outcome [8]: inactive | outcome [9]: inactive

CC(=O)NCC(=O)N1[C@@H]2CC[C@H]1c1ccc(Nc3ncc(C(F)(F)F)c(NC4CCC4)n3)cc12
AC50 [1]: 417 nM (active) | AC50 [2]: 1660 nM (active) | AC50 [3]: 5900 nM (active) | AC50 [4]: 1870 nM (active) | AC50 [5]: 661 nM (active) | AC50 [6]: 186 nM (active) | AC50 [7]: 2640 nM (active) | AC50 [8]: 1860 nM (active) | IC50 [9]: 833 nM (active)

NS(=O)(=O)c1ccc(NC(=S)N2CCN(C/C=C/c3ccccc3)CC2)cc1
outcome [1]: inactive

c1ccc(-c2n[nH]c3c2oc2ccccc23)cc1
fold change [10, 11]: 0.891 (inactive) | fold change [10, 12]: 1.09 | cell count [10, 13]: 6520 | cell count [10, 14]: 7320

Nc1nc(-c2nn(Cc3ccccc3F)c3ncccc23)nc(N)c1N1CCOCC1
outcome [1]: inactive | outcome [2]: inactive | outcome [3]: inactive | outcome [4]: inactive | outcome [5]: inactive | outcome [6]: inactive | outcome [7]: inactive | outcome [8]: inactive | outcome [9]: inactive

CN(C)C(=O)n1nnnc1Cc1ccc(-c2ccccc2)cc1
fold change [10, 11]: 1.31 (inactive) | fold change [10, 12]: 1.05 | cell count [10, 13]: 1840 | cell count [10, 14]: 1400

COc1ccc(OC)c2c(=S)c3ccccc3[nH]c12
fold change [10, 11]: 0.958 (inactive) | fold change [10, 12]: 1.3 | cell count [10, 13]: 8120 | cell count [10, 14]: 8480

CCOC(=O)C12CC1/C(=N\O)c1ccccc1O2 (stereo not drawn)
fold change [10, 11]: 0.923 (inactive) | fold change [10, 12]: 1.17 | cell count [10, 13]: 8510 | cell count [10, 14]: 9220

c1cc(CN2CCCNCCNCCCNCC2)ccc1CN1CCCNCCNCCCNCC1
outcome [1]: inactive | outcome [2]: inactive | outcome [3]: inactive | outcome [4]: inactive | outcome [5]: inactive | outcome [6]: inactive | outcome [7]: inactive | outcome [8]: inactive | outcome [9]: inactive

COc1cc2ncnc(Nc3ccc(Oc4ccccc4)cc3)c2cc1OC
fold change [10, 11]: 0.963 (inactive) | fold change [10, 12]: 1.11 | cell count [10, 13]: 8700 | cell count [10, 14]: 9040

CC[C@@]1(O)C(=O)OCc2c1cc1n(c2=O)Cc2c-1nc1cc(F)c(C)c3c1c2[C@@H](N)CC3
AC50 [1]: 2.35 nM (active)

COc1cc(C)c(Sc2cnc(NC(=O)c3ccc(CNC(C)C(C)(C)C)cc3)s2)cc1C(=O)N1CCN(C(C)=O)CC1 (stereo not drawn)
AC50 [1]: 10500 nM (active) | AC50 [2]: 16600 nM (active) | AC50 [3]: 20900 nM (active) | AC50 [4]: 7430 nM (active) | AC50 [5]: 6610 nM (active) | AC50 [6]: 4170 nM (active) | AC50 [7]: 18700 nM (active)

O=C(c1ccc(F)c(F)c1Nc1ccc(I)cc1F)N1CC(O)([C@@H]2CCCCN2)C1
AC50 [1]: 332 nM (active) | AC50 [2]: 418 nM (active) | AC50 [3]: 332 nM (active) | AC50 [4]: 5900 nM (active) | AC50 [5]: 372 nM (active) | AC50 [6]: 525 nM (active)

COc1ccc(Nc2cc(-c3cnc(N)nc3)nc(N3CCOCC3)n2)cn1
AC50 [1]: 2950 nM (active) | AC50 [2]: 18700 nM (active) | AC50 [3]: 5900 nM (active) | AC50 [4]: 4690 nM (active) | AC50 [5]: 1660 nM (active) | AC50 [6]: 1320 nM (active) | AC50 [7]: 4180 nM (active)
